This test in a line: competitive ABPP of pPAFAH versus proteome off-targets – biochemical, gel-based, FP-Rh fluorescence, mouse, HTS hit compounds, selectivity assay for pPAFAH inhibitor project, late-stage follow-up (AID 588773). The note with it: MW 30 kDa protein, at 10 µM, active compounds read high.

Unmarked numbers belong to inactive results.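 The calls were made as follows: active = inhibition of plasma PAF acetylhydrolase at a set limit or more at 0.1 µM, with tenfold selectivity over all off-targets; inactive = inhibition below the limit or weaker selectivity.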

On to `CN(C)C(=O)Oc1noc2cc(Cl)ccc12`, for which the inhibition (commonly the relative decrease from the control value, in per cent) was 14%.
As for `O=C(Oc1ccc([N+](=O)[O-])cc1)N1CCC(N2CCCCC2)CC1`, the inhibition is 27%.

The values above are taken from PubChem BioAssay AID588773 (The Scripps Research Institute Molecular Screening Center, 2011).
